Each structure is given as a SMILES string. Hit rate of the full screen: of about 1,300 compounds, about 420 (32%) were called active. Inconclusive results (about 32%) are left out. Calls come from the whole dose curve; as a rule, active = well fitted inhibition curve with a large enough effect; inconclusive = small, poorly fitted or top-dose-only effect; inactive = no such curve, though single readings can be large or run the other way. Some of the results follow.
Potency is the fitted concentration of half-maximal effect.

The test deals with C-terminal-binding protein 1 (Homo sapiens) (UniProt Q13363). Kind of test: qHTS for Inhibitors of the Phosphatase Activity of Eya2: Carboxyl-terminal binding protein (CtBP) Counterscreen for Cherry-picked Compounds. Note: nearly all actives have a fitted effect of over 65% in size. As to conditions: purified protein-protein binding, AlphaScreen, 3 h; series mostly up to 46.1 µM. In short, it runs like this:
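Cherry-picked compounds (final 2.5 nM–46 uM) were incubated 2 h at RT with 25 nM CtBP-6xHIS and 25 nM GST-E1A. Alpha beads (20 ug/mL) were then added for 1 h, light-protected; DMSO and E1A peptide inhibitor wells set the normalization.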
Background: In qHTS, concentration-response curves come from the screen itself.
As for `COc1ccc(N2CCN(C(c3ccco3)c3sc4nc(C)nn4c3O)CC2)cc1` (stereo not given), the Potency entry was “inactive”.

`O=C(O)c1ccc(CSc2nc3ccccc3c(=O)n2-c2ccccc2)cc1`: the Potency result is “inactive”.

Regarding `COc1cc(CNCc2ccc(OC)cc2OC)cc(OC)c1`, the Potency entry is “inactive”.

With `COc1ccccc1Nc1nc(-c2ccc3c(c2)NC(=O)CO3)cs1`, the Potency entry is “inactive”.

For `Cc1csc(NC(=O)c2cc(=O)[nH]c3ccccc23)n1`, the Potency is 19 µM (active).

For `COc1ccc(S(=O)(=O)N2CCCCC2)cc1NC(=O)c1[nH]c(C)c(C(C)=O)c1C`, the Potency entry is “inactive”.

Consider `O=C(NCc1ccco1)C1CC2CCC1C2` (stereo not given), for which the Potency result is “inactive”.

Turning to `O=C(CSc1ccc2nnc(-c3ccccn3)n2n1)Nc1ccccc1F`, the Potency was 7.57 µM (active).

With `Cc1ccc(NC(=O)c2ccc3[nH]c(=O)c(=O)[nH]c3c2)nc1`, the Potency is 6.75 µM (active).

For `CC(Oc1ccc(F)cc1)C(=O)Nc1cc(S(=O)(=O)N2CCCCC2)ccc1N1CCN(C)CC1` (stereo not given), the Potency result was “inactive”.

Take `COc1ccc(C(NC(C)=O)c2cc(Cl)c3cccnc3c2O)cc1OC` (stereo not given): the Potency was 1.69 µM (active).

On to `Cc1cccc(Nc2nnc(SCC(=O)NCC3CCCO3)s2)c1` (stereo not given), for which the Potency was 15.1 µM (active).

As for `Cc1ccc(C(=O)ON=C2CCN(c3ccc([N+](=O)[O-])cc3)CC2)cc1`, the Potency entry is “inactive”.

`COc1cc2c(cc1OC)-c1cc(Nc3ccc(F)cc3)nc(=O)n1CC2`: the Potency is 2.39 µM (active).

Take `Nn1c(SCC(=O)Nc2ccc3c(c2)OCCO3)nnc1-c1ccccn1`: the Potency is 15.1 µM (active).

As for `COc1ccc(NC(=O)COc2cccc3c2CCN(C)C3=O)c(OC)c1`, the Potency was 8.49 µM (active).

For `COC(=O)c1ccc(NC(=O)CSc2nc(=O)n3cccc(C)c3n2)cc1`, the Potency was 13.5 µM (active).

`COc1cc2c(cc1OC)-c1cc(Nc3ccc(C)cc3)nc(=O)n1CC2`: the Potency was 4.26 µM (active).

Consider `Cc1nc(-n2[nH]c3c(c2=O)CCCC3)[nH]c(=O)c1Cc1ccccc1`, for which the Potency was 13.5 µM (active).

In the case of `Cc1cc(O)cc(O)c1/C=N/NC(=O)c1ccc2c(c1)OCCO2`, the Potency is 8.49 µM (active).

`CCN1CCN(c2ncnc3scc(-c4ccc(C)cc4)c23)CC1`: the Potency entry was “inactive”.

As to `N#C/C(=C\c1ccc(OC(=O)c2ccc(Br)s2)cc1)c1nc2ccccc2[nH]1`, the Potency entry is “inactive”.

For the molecule `O=S(=O)(O)c1ccc2c(N=Nc3ccc(S(=O)(=O)O)c4ccccc34)c(O)c(S(=O)(=O)O)cc2c1`, the Potency was 9.53 µM (active).

As for `O=C(CC1(O)C(=O)Nc2ccccc21)c1ccccc1` (stereo not given), the Potency result was “inactive”.

`Cc1cc2nc(-c3ccco3)c(Cc3cccc(F)c3)n2c(C)c1Br`: the Potency result was “inactive”.

These data come from PubChem BioAssay AID720541 (National Center for Advancing Translational Sciences (NCATS), 2013).
